Assay results taken from the supplement of paper PMC7411054.
Structures can show the parent of a compound that is named as a salt.

Key:
Conditions in all cases: treatment time: 24 h
[1] = system: A549-ACTB-RAB5A; test: lowest phenotypically active concentration; higher = less potent
Outline: (§1)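 Cells from fifteen gene-edited reporter lines (A549, HepG2 and WPMY1) were treated for 24 h at 0.3, 1, 3 or 9 µM and imaged live, four wells per condition. Features were normalised per well to solvent control wells. A condition deviated if ≥3 of 4 wells passed the 95th percentile of control Euclidean distances and was reproducible if its median replicate Pearson correlation beat the 95th percentile of non-replicates; phenotypic activity needed both.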

[2] = system: A549-CANX-COX4; test: as above
Outline: as §1

[3] = system: A549-GM130-SQSTM1; test: as above
Outline: as §1

[4] = system: A549-TP53BP1-CLTA; test: as above
Outline: as §1

[5] = system: A549-TUBA1B-RELA; test: as above
Outline: as §1

[6] = system: HepG2-GM130-SQSTM1; test: as above
Outline: as §1

[7] = system: A549-ACTB-RAB5A; test: phenotypically active (imaging signature differs from DMSO and reproducible) at any of 0.3-9 uM (binary (1 = active, 0 = inactive)); higher = active
Outline: as §1

[8] = system: A549-CANX-COX4; test: as above
Outline: as §1

[9] = system: A549-GM130-SQSTM1; test: as above
Outline: as §1

[10] = system: A549-TP53BP1-CLTA; test: as above
Outline: as §1

[11] = system: A549-TUBA1B-RELA; test: as above
Outline: as §1

[12] = system: HepG2-ACTB-RAB5A; test: as above
Outline: as §1

[13] = system: HepG2-CANX-COX4; test: as above
Outline: as §1

[14] = system: HepG2-GM130-SQSTM1; test: as above
Outline: as §1

[15] = system: HepG2-TP53BP1-CLTA; test: as above
Outline: as §1

[16] = system: HepG2-TUBA1B-RELA; test: as above
Outline: as §1

[17] = system: WPMY1-CANX-COX4; test: as above
Outline: as §1

[18] = system: WPMY1-GM130-SQSTM1; test: as above
Outline: as §1

[19] = system: WPMY1-TP53BP1-CLTA; test: as above
Outline: as §1

[20] = system: WPMY1-TUBA1B-RELA; test: as above
Outline: as §1

C[C@@H](N)[C@H]1CC[C@H](C(=O)Nc2ccncc2)CC1
1 µM: lowest phenotypically active concentration [6]
3 µM: lowest phenotypically active concentration [1] | lowest phenotypically active concentration [4]
9 µM: lowest phenotypically active concentration [2] | lowest phenotypically active concentration [3] | lowest phenotypically active concentration [5]
active: phenotypically active [7] 1 | phenotypically active [8] 1 | phenotypically active [9] 1 | phenotypically active [10] 1 | phenotypically active [11] 1 | phenotypically active [12] 1 | phenotypically active [13] 1 | phenotypically active [14] 1 | phenotypically active [15] 1 | phenotypically active [16] 1 | phenotypically active [17] 1 | phenotypically active [18] 1 | phenotypically active [19] 1 | phenotypically active [20] 1

COc1ccc(N(C)c2nc(C)nc3ccccc23)cc1 [MPC 6827 hydrochloride]
active: phenotypically active [7] 1 | phenotypically active [8] 1 | phenotypically active [9] 1 | phenotypically active [10] 1 | phenotypically active [11] 1 | phenotypically active [12] 1 | phenotypically active [13] 1 | phenotypically active [14] 1 | phenotypically active [15] 1 | phenotypically active [16] 1 | phenotypically active [17] 1 | phenotypically active [18] 1 | phenotypically active [19] 1 | phenotypically active [20] 1
1 µM: lowest phenotypically active concentration [4]
≤ 0.3 µM: lowest phenotypically active concentration [1] | lowest phenotypically active concentration [2] | lowest phenotypically active concentration [3] | lowest phenotypically active concentration [5] | lowest phenotypically active concentration [6]

CC(=O)Nc1ccc(C(=O)Nc2ccccc2N)cc1
1 µM: lowest phenotypically active concentration [1] | lowest phenotypically active concentration [2] | lowest phenotypically active concentration [3] | lowest phenotypically active concentration [5] | lowest phenotypically active concentration [6]
active: phenotypically active [7] 1 | phenotypically active [8] 1 | phenotypically active [9] 1 | phenotypically active [10] 1 | phenotypically active [11] 1 | phenotypically active [12] 1 | phenotypically active [13] 1 | phenotypically active [14] 1 | phenotypically active [15] 1 | phenotypically active [16] 1 | phenotypically active [17] 1 | phenotypically active [18] 1 | phenotypically active [19] 1 | phenotypically active [20] 1
3 µM: lowest phenotypically active concentration [4]

CN1CCC(=C2c3ccccc3CC(=O)c3sccc32)CC1 [ketotifen]
9 µM: lowest phenotypically active concentration [1] | lowest phenotypically active concentration [2] | lowest phenotypically active concentration [3] | lowest phenotypically active concentration [4] | lowest phenotypically active concentration [5] | lowest phenotypically active concentration [6]
active: phenotypically active [7] 1 | phenotypically active [8] 1 | phenotypically active [9] 1 | phenotypically active [10] 1 | phenotypically active [11] 1 | phenotypically active [12] 1 | phenotypically active [13] 1 | phenotypically active [14] 1 | phenotypically active [15] 1 | phenotypically active [16] 1 | phenotypically active [17] 1 | phenotypically active [18] 1 | phenotypically active [19] 1 | phenotypically active [20] 1

C[C@@H]1CN(CC(=O)Nc2ccc3c(c2)Cc2cccc(-c4cc(=O)cc(N5CCOCC5)o4)c2S3)C[C@H](C)O1
active: phenotypically active [7] 1 | phenotypically active [8] 1 | phenotypically active [9] 1 | phenotypically active [10] 1 | phenotypically active [11] 1 | phenotypically active [12] 1 | phenotypically active [13] 1 | phenotypically active [14] 1 | phenotypically active [15] 1 | phenotypically active [16] 1 | phenotypically active [17] 1 | phenotypically active [18] 1 | phenotypically active [19] 1 | phenotypically active [20] 1
3 µM: lowest phenotypically active concentration [1] | lowest phenotypically active concentration [3] | lowest phenotypically active concentration [6]
9 µM: lowest phenotypically active concentration [2] | lowest phenotypically active concentration [4] | lowest phenotypically active concentration [5]

CC(=O)c1c(C)c2cnc(Nc3ccc(N4CCNCC4)cn3)nc2n(C2CCCC2)c1=O
≤ 0.3 µM: lowest phenotypically active concentration [1] | lowest phenotypically active concentration [2] | lowest phenotypically active concentration [3] | lowest phenotypically active concentration [4] | lowest phenotypically active concentration [5] | lowest phenotypically active concentration [6]
active: phenotypically active [7] 1 | phenotypically active [8] 1 | phenotypically active [9] 1 | phenotypically active [10] 1 | phenotypically active [11] 1 | phenotypically active [12] 1 | phenotypically active [13] 1 | phenotypically active [14] 1 | phenotypically active [15] 1 | phenotypically active [16] 1 | phenotypically active [17] 1 | phenotypically active [18] 1 | phenotypically active [19] 1 | phenotypically active [20] 1

Cn1cc(-c2[nH]c3cc(NC(=O)[C@H](N)C4CCCCC4)cc4c3c2C=NNC4=O)cn1
3 µM: lowest phenotypically active concentration [4]
active: phenotypically active [7] 1 | phenotypically active [8] 1 | phenotypically active [9] 1 | phenotypically active [10] 1 | phenotypically active [11] 1 | phenotypically active [12] 1 | phenotypically active [13] 1 | phenotypically active [14] 1 | phenotypically active [15] 1 | phenotypically active [16] 1 | phenotypically active [17] 1 | phenotypically active [18] 1 | phenotypically active [19] 1 | phenotypically active [20] 1
1 µM: lowest phenotypically active concentration [6]
9 µM: lowest phenotypically active concentration [1] | lowest phenotypically active concentration [2] | lowest phenotypically active concentration [3] | lowest phenotypically active concentration [5]

C=CC(=O)N1CCC[C@@H](n2nc(-c3cccc(C(=O)Nc4ccc(C(C)C)c(C)c4)c3)c3c(N)ncnc32)C1
active: phenotypically active [7] 1 | phenotypically active [8] 1 | phenotypically active [9] 1 | phenotypically active [10] 1 | phenotypically active [11] 1 | phenotypically active [12] 1 | phenotypically active [13] 1 | phenotypically active [14] 1 | phenotypically active [15] 1 | phenotypically active [16] 1 | phenotypically active [17] 1 | phenotypically active [18] 1 | phenotypically active [19] 1 | phenotypically active [20] 1
3 µM: lowest phenotypically active concentration [1] | lowest phenotypically active concentration [2] | lowest phenotypically active concentration [3] | lowest phenotypically active concentration [4]
1 µM: lowest phenotypically active concentration [5] | lowest phenotypically active concentration [6]

CN1CCN(C(=O)CN[C@H]2C[C@@H]2c2ccc(OCc3ccccc3)cc2)CC1 [RN 1 dihydrochloride]
active: phenotypically active [7] 1 | phenotypically active [8] 1 | phenotypically active [9] 1 | phenotypically active [10] 1 | phenotypically active [11] 1 | phenotypically active [12] 1 | phenotypically active [14] 1 | phenotypically active [15] 1 | phenotypically active [16] 1 | phenotypically active [17] 1 | phenotypically active [18] 1 | phenotypically active [19] 1 | phenotypically active [20] 1
9 µM: lowest phenotypically active concentration [2] | lowest phenotypically active concentration [3] | lowest phenotypically active concentration [4]
inactive: phenotypically active [13] 0
3 µM: lowest phenotypically active concentration [1] | lowest phenotypically active concentration [5] | lowest phenotypically active concentration [6]

C=CC(=O)Nc1cccc(Nc2nc(Nc3ccc(Oc4ccnc(C(=O)NC)c4)cc3)ncc2F)c1
inactive: phenotypically active [13] 0 | phenotypically active [19] 0 | phenotypically active [20] 0
active: phenotypically active [7] 1 | phenotypically active [8] 1 | phenotypically active [9] 1 | phenotypically active [10] 1 | phenotypically active [11] 1 | phenotypically active [12] 1 | phenotypically active [14] 1 | phenotypically active [15] 1 | phenotypically active [16] 1 | phenotypically active [17] 1 | phenotypically active [18] 1
9 µM: lowest phenotypically active concentration [1] | lowest phenotypically active concentration [2] | lowest phenotypically active concentration [3] | lowest phenotypically active concentration [4] | lowest phenotypically active concentration [5] | lowest phenotypically active concentration [6]

CN(C)CCCN1c2ccccc2Sc2ccc(Cl)cc21 [chlorpromazine]
3 µM: lowest phenotypically active concentration [1] | lowest phenotypically active concentration [3] | lowest phenotypically active concentration [5]
9 µM: lowest phenotypically active concentration [2] | lowest phenotypically active concentration [4] | lowest phenotypically active concentration [6]
inactive: phenotypically active [12] 0 | phenotypically active [18] 0
active: phenotypically active [7] 1 | phenotypically active [8] 1 | phenotypically active [9] 1 | phenotypically active [10] 1 | phenotypically active [11] 1 | phenotypically active [13] 1 | phenotypically active [14] 1 | phenotypically active [15] 1 | phenotypically active [16] 1 | phenotypically active [17] 1 | phenotypically active [19] 1 | phenotypically active [20] 1

CN1CCCC(n2nc(Cc3ccc(Cl)cc3)c3ccccc3c2=O)CC1 (stereo not given) [azelastine]
inactive: phenotypically active [13] 0
3 µM: lowest phenotypically active concentration [1] | lowest phenotypically active concentration [5]
9 µM: lowest phenotypically active concentration [2] | lowest phenotypically active concentration [3] | lowest phenotypically active concentration [4] | lowest phenotypically active concentration [6]
active: phenotypically active [7] 1 | phenotypically active [8] 1 | phenotypically active [9] 1 | phenotypically active [10] 1 | phenotypically active [11] 1 | phenotypically active [12] 1 | phenotypically active [14] 1 | phenotypically active [15] 1 | phenotypically active [16] 1 | phenotypically active [17] 1 | phenotypically active [18] 1 | phenotypically active [19] 1 | phenotypically active [20] 1
